High-throughput results as filed in PubChem BioAssay.
VP16 counter: inhibits Gal4-VP16 luciferase reporter, ROR gamma counter-screen; 310,000 tested, 3.5% active; Potency, µM (top dose mostly 53.6 µM), for the others: top-dose activity, negative = inhibition, hits mostly inhibitors; Drosophila S2 Gal4-VP16 UAS-luciferase, luminescence, 20 h;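 further: Gal4-VP16 expression switched on by copper sulfate through the metallothionein promoter; potency means the concentration at half of the fitted maximal effect; nearly all actives have a fitted effect of over 50% in size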
ELG1 repair inh: ELG1-dependent DNA repair inhibition; Potency, µM (series often up to 46.1 µM), for the others: top-dose activity change, negative = inhibition, most hits filed as inhibitors; HEK293T ELG1-luciferase reporter, luminescence, 16 h; DNA damage induced by 5-fluorouridine; 330,000 tested, 2.3% active; further: potency means the concentration at half of the fitted maximal effect; nearly all actives have a fitted effect of over 55% in size
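Cells (2,000 per well) received 5-fluorouridine plus test compound or DMSO and were incubated 16 hr at 37 °C, 5% CO2. Luciferase activity was read by luminescence 30 min after ONE-Glo addition; signal suppression marked inhibition of damage-induced ELG1 function.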
RORgamma inh: inhibitors of mouse ROR gamma transcriptional activity; Drosophila S2 Gal4-RORgamma UAS-luciferase reporter, 20 h; Potency, µM (top dose mostly 53.6 µM), for the others: at the highest dose activity change, negative = inhibition, hits mostly inhibitors; AID 2551; P51450; 310,000 tested, 5.4% active; further: potency means the concentration at half of the fitted maximal effect; nearly all actives have a fitted effect of over 60% in size
Target sequence (P51450 whole entry, looked up, the tested form may be a part): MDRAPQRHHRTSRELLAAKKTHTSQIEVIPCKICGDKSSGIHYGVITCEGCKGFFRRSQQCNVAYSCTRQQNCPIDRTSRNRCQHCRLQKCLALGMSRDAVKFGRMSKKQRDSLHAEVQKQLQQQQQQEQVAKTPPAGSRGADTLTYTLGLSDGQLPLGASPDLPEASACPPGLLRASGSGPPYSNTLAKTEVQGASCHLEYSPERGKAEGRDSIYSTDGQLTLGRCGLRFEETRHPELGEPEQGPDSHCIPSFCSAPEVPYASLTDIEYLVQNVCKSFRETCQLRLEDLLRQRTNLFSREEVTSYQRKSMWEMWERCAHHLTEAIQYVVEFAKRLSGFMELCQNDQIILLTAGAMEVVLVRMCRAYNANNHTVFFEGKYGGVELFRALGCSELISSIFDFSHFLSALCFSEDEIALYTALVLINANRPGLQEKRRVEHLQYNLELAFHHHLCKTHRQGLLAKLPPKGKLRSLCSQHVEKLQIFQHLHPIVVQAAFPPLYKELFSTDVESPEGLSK
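ROR gamma transcriptional activity was tracked as Gal4-UAS luciferase output in stably transfected Drosophila Schneider cells, with compound added 1 hr before 700 uM copper sulfate induction and a 20 hr ambient-temperature incubation.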
Coupling enz: inhibits coupling enzyme system, counter-screen for aldolase hits | activity change, negative = inhibition, % at 58.2 µM, hits read low | coupling enzyme system counterscreen, AmpLite Red fluorescence | AID 2472 | 290,000 tested, 0.67% active; in the data active means activity change below about -30%
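Activity here indicates interference with the coupling reaction, not aldolase inhibition. Compounds at 57.5 uM final met coupling enzymes for 10 min at RT; substrate and AmpLite Red detection followed, with a 525/598 nm fluorescence read after 20 min.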
TSHR antagonist: blocks TSH signaling through the human TSH receptor | activity change, negative = inhibition, % at 11.5 µM | TSHR-expressing cells, TSH-stimulated cAMP HTRF, 2 h; stronger effect = lower value | 330,000 tested, 0.2% active | AID 504810;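 active means activity change below a set negative limit, meaning inhibition stronger than a set level, cut at about -70% in these data; inconclusive means activity change between two set negative limits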
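Antagonism was scored as loss of TSH-driven cAMP in TSHR cells, stimulated with 4nM TSH (EC80) for 2 hours at 37 deg C and detected by homogeneous HTRF competition immunoassay.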
Numbers without * were called inactive; ? = inconclusive; . = not tested or not shown; [ ] = another dose, or the depositor's remark. This is a sample that favours compounds with a hit; in the whole collection about 8% have one here. Unless noted, the call rests on the fitted dose curve; in most records, active means well fitted curve in the direction sought with a large enough effect; inconclusive means small, poorly fitted or top-dose-only effect, or another doubt; inactive means no such curve, though single readings can be large; an effect the other way counts as inactive or inconclusive. On the % scale 0 is the no-effect control and ±100 the full control effect.

SMILES	VP16 counter	ELG1 repair inh	RORgamma inh	Coupling enz	TSHR antagonist
COc1ccc(N=c2oc3cc(O)ccc3cc2C(=O)Nc2ccccn2)cc1OC	-11%	4.1µM*	-8%	-1	-3
Cc1csc(NC(=O)c2ccc(Cl)nc2)n1	?	?	13%	0	-2
O=C(CCC(=O)N1CCCC1)N1CCCC1	8%	0%	?	-2	19
COc1ccc(/C=C2/SC(=S)N(CCC(=O)O)C2=O)cc1	?	17%	5µM*	17	4
CC(Oc1ccc(Br)cc1)C(=O)Nc1ccncc1 (stereo unspecified)	?	5.2µM*	?	3	-3
Cn1c(=O)c(C(=O)NNC(=O)c2ccc(Br)cc2)c(O)c2ccccc21	?	?	?	0	-23
COc1ccc(-c2cc(C(=O)OCC(=O)N3CCOCC3)c3ccccc3n2)cc1	.	21µM*	.	.	18
Cc1cccc(Nc2n[nH]c(=S)s2)c1C	-13%	16%	?	4	-2
c1cc(CN2CCCNCCNCCCNCC2)ccc1CN1CCCNCCNCCCNCC1	-18%	.	-26%	-2	.
COc1ccc(-c2nc(SCC(=O)NCc3ccco3)c(-c3ccccc3)[nH]2)cc1OC	-22%	9.2µM*	44%	-1	-3
O=C1C2C3C=CC(C3)C2C(=O)N1c1cccc2ccccc12 (stereo unspecified)	-6%	-3%	-10%	3	2
OC[C@H]1O[C@@H](n2cnc3cncnc32)[C@H](O)[C@@H]1O	3.2µM*	.	7.1µM*	0	-5
CCCCn1c(N)c(N(CC(C)C)C(=O)c2cccc(S(=O)(=O)N3CCN(C)CC3)c2)c(=O)[nH]c1=O	.	?	.	.	3
CC(NC(=O)CCCCCCN1C(=O)c2ccccc2C1=O)c1ccc2c(c1)CCCC2 (stereo unspecified)	10µM*	23µM*	?	4	-17
CC1=CC(C)(C)Nc2ccc(OS(=O)(=O)c3ccc(C)cc3)cc21	-10%	2%	-21%	-9	-10
Cc1ccc(/C=N/NC(=O)c2cccs2)s1	11µM*	?	11µM*	-1	2
C[C@H](CO)N1C[C@H](C)[C@@H](CN(C)S(=O)(=O)c2ccccc2)Oc2ccc(NS(=O)(=O)c3cccs3)cc2C1=O	.	?	.	.	1
O=C(N/N=C/c1ccc(F)cc1)c1ccncc1	-4%	21%	-3%	0	-1
C/C(=N\NC(=O)c1ccc(-c2ccccc2)cc1)c1cccc(N)c1	-16%	-2%	13µM*	0	-12
N#Cc1ccc(CN2CC[C@@]3(CCCN(C(=O)c4ccncc4)C3)C2)cc1	4%	.	-14%	7	.
Cc1c(NC(=S)NC(=O)c2ccc(Br)o2)c(=O)n(-c2ccccc2)n1C	3%	5%	2%	4	3
COc1ccc(CCNC(=O)COc2ccc(S(=O)(=O)NC3CCCCC3)cc2Cl)cc1OC	-21%	21µM*	35%	-2	6
C=CCOC(=O)c1sc(NC(=O)c2ccc(OC)cc2)nc1C	-13%	?	6.3µM*	0	0
O=C(CN1C(=O)C2CC=CCC2C1=O)OCC(=O)c1ccc(Cl)c([N+](=O)[O-])c1 (stereo unspecified)	35µM*	13%	-39%	.	-9
COc1ccc(Oc2ncc3ncc(=O)n(C4CC4)c3n2)cc1	3%	.	12%	-2	.
SMILES	VP16 counter	ELG1 repair inh	RORgamma inh	Coupling enz	TSHR antagonist
COc1ccccc1CCNC(=O)C(=O)NCC1OCCCN1S(=O)(=O)c1ccc(F)cc1C (stereo unspecified)	-1%	?	-4%	.	-7
CCOc1ccc(S(=O)(=O)Nc2ccc(C(=O)NCc3ccncc3)cc2)cc1	.	7%	.	.	2
CCOC(=O)c1cnn(-c2ccc(NS(=O)(=O)c3ccc(Cl)cc3)cc2)c1C(F)(F)F	-18%	23µM*	?	-2	-16
Cc1nc(N2CCN(S(=O)(=O)c3ccc(F)cc3)CC2)c2c(-c3cccs3)csc2n1	9%	?	38%	0	-19
CCc1ccc(NC(=O)c2ccc(F)c(S(=O)(=O)N(CC)c3ccccc3)c2)cc1	-3%	?	20%	1	-10
COc1cc(OC)c(NC(C)C(=O)NCc2ccccc2)cc1Cl (stereo unspecified)	-7%	-17%	?	-50*	-5
CCCc1ccc(Oc2c(-c3ccc(O)c(C)c3O)n[nH]c2C)cc1	?	?	18µM*	0	-15
COc1ccc(Cc2noc(-c3ccc(OC)c(OC)c3)n2)cc1OC	-17%	21µM*	39%	1	-7
COc1ccc(-c2ccc(-c3noc(-c4cccc(OC)c4)n3)c(OC)n2)cc1	?	12%	0.35µM*	3	-9
COc1cc2c(cc1OC)CN(CC(=O)Nc1ccc(F)cc1)C(C(=O)O)C2 (stereo unspecified)	13%	2%	20%	0	0
O=C(Nc1ccccc1)c1ccc(-c2ccc([N+](=O)[O-])cc2)o1	25%	?	9%	-1	-9
CCCn1c(NC(=O)C2COc3ccccc3O2)nc2ccccc21 (stereo unspecified)	1.4µM*	9%	1.4µM*	1	4
Cc1nn(-c2ccccc2)c(Cl)c1C(=O)NCCCCNC(=O)c1c(C)nn(-c2ccccc2)c1Cl	2%	16µM*	42%	4	-5
CC1CCCC(NC(=O)CN(C)CC(=O)Nc2ccc(F)cc2)C1C (stereo unspecified)	.	-3%	.	.	-10
CCC(CO)[n+]1c(C)cc(/C=C2\Sc3ccccc3N2Cc2ccccc2)cc1C (stereo unspecified)	7.1µM*	?	?	-12	-19
O=C(NC(=S)NC1CCCCC1)c1ccccc1[N+](=O)[O-]	5.6µM*	?	5µM*	.	-5
O=c1oc2c(O)cccc2cc1-c1nc2ccccc2[nH]1	?	?	?	2	9
C/C(=N\NC(=O)c1ccc(Cl)cc1)c1cccs1	16µM*	?	7.1µM*	-3	-5
O=C(CSc1nnnn1-c1cccc(F)c1)NC1CCCCC1	.	1%	.	.	24
CCOC(=O)c1cnc(-n2nc(C)cc2C)nc1Nc1cccc(C(=O)O)c1	5%	?	-3%[10 µM]	1	-14
